Sampled rows, rich in hits. Any-hit rate of the full collection: about 3.8%.
ATXN2 expr inh = ATXN2 expression inhibition | Potency, µM (titrated, usually from 57 µM), for inactives: top-dose activity change, negative = inhibition, most hits filed as inhibitors | 0.72% of 360,000 active | HEK-293 ATXN2-luciferase reporter, luminescence, 24 h; also: % is scaled to controls: 0 for no effect and ±100 for the full control effect; nearly all actives have a fitted effect of over 55% in size
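ATXN2-luciferase reporter cells (luciferase flanked by upstream and downstream ATXN2 gene portions) were treated 24 h at 37 °C with compounds at up to 57 uM. SteadyGlo luminescence gave expression; GF-AFC fluorescence gave viability.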
HepG2 viability = kills HepG2 cells in TGF-b inhibitor counter-screen; Potency, µM (highest dose often 46.1 µM), for inactives: top-dose activity change, negative = cytotoxicity, most hits filed as cytotoxic; AID 588856; 0.76% of 410,000 active; HepG2 CAGA-GFP viability, ATP luminescence, 18 h
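HepG2 CAGA-GFP cells (1000/well, DMEM with 1% FBS) received compound, then TGF-beta at 500 pg/mL final, and were incubated 18 hours at 37 degrees C. Viability was read by CellTiter-Glo luminescence. Media-only wells were set as complete cell-killing and DMSO as no toxicity.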
S2 tox = cell viability loss in ATXN counter-screen; 0.49% of 400,000 active; Potency, µM (doses to about 56.7 µM), hits mostly cytotoxic; S2 cells (HEK-293 line with an ATXN2-luciferase reporter) viability, CellTiter-Fluor protease fluorescence, 24 h; also: nearly all actives have a fitted effect of over 40% in size
TGFb inhibitor = TGF-b pathway inhibition. 1.2% of 410,000 active. HepG2 CAGA-GFP TGF-b/SMAD3 reporter, GFP fluorescence, 18 h; TGF-beta stimulated, 500 pg/mL final. Potency, µM (doses to about 46.1 µM), for inactives: at the highest dose activity, negative = inhibition, actives largely listed as inhibitors; also: % is scaled to controls: 0 for no effect and ±100 for the full control effect; nearly all actives have a fitted effect of over 65% in size
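Inhibition of TGF-beta-driven CAGA-GFP reporter expression in HEPG2 cells is measured by cellular GFP fluorescence after 18 h stimulation with 500 pg/mL recombinant TGF-beta in 1% FBS medium at 37 degrees C.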
HT1080NT lethal = kills 2HG-producing HT-1080-NT fibrosarcoma cells; HT-1080-NT fibrosarcoma viability, CellTiter-Glo ATP luminescence, 48 h; AID 686970; Potency, µM (highest dose often 46.1 µM), for the others: at the highest dose activity, negative = less viability, actives largely listed as cytotoxic; 1.6% of 360,000 active;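 also: NT is the 2HG producing partner of a matched IDH1 knockdown line; 0% = DMSO-treated cells and -100% = media-only wells without cells; nearly all actives have a fitted effect of over 55% in size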
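750 cells/well, RPMI + 5% FBS; 2 h settle, compound pin-transfer, 48 h at 37 degrees C. CellTiter-Glo 10 min RT, luminescence. Normalized to DMSO and media-only wells.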
HT1080 IDH1KD tx = HT-1080 IDH1 knockdown cell toxicity (counter line). HT-1080 IDH1 knockdown viability, ATP luminescence, 48 h. Potency, µM (top dose mostly 46.1 µM), for the others: at the highest dose activity, negative = toxicity, actives largely listed as cytotoxic. 2% of 360,000 active. AID 686971;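 also: 0% = DMSO wells and -100% = cell-free medium wells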
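HT-1080-IDH1KD cells (IDH1 knocked down), 750/well in RPMI with 5% FBS, treated with compound 48 h at 37 degrees C. Viability by CellTiter-Glo luminescence, normalised to DMSO and no-cell wells; concentration-response curves classed.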
* hit, by the source's call. Calls follow the shape of the dose curve; as a rule, active = well fitted curve in the direction sought with a large enough effect; inconclusive = small, poorly fitted or top-dose-only effect, or another doubt; inactive = no such curve, though single readings can be large; an effect the other way counts as inactive or inconclusive. Potency is read from the fitted curve at half-maximal effect.

Screening Oc1ccccc1/C=N/NC(=S)NC1CC2CCC1C2 (configuration not stated) returned ATXN2 expr inh 8%, HepG2 viability -55%, S2 tox inconclusive, TGFb inhibitor inconclusive, HT1080NT lethal 21µM* and HT1080 IDH1KD tx inconclusive.
CCOC(=O)c1c(C)c(C(=O)NCc2ccc(Cl)cc2)c(C)n1CC was read as ATXN2 expr inh -13%, HepG2 viability 3%, S2 tox inactive and TGFb inhibitor 13%.
O=S(=O)(Nc1cccc2ccccc12)c1ccc2ccccc2c1 was read as HepG2 viability -18% and TGFb inhibitor inconclusive.
`CC(C)(O)CCc1ccc(OCc2cc(-c3cccc(OC(F)F)c3)c3ncccc3c2)cc1` gave ATXN2 expr inh 4%.
`O[Si](CCCN1CCCCC1)(c1ccc(F)cc1)C1CCCCC1` (configuration not stated) gave ATXN2 expr inh -12%, HepG2 viability -42%, S2 tox inactive, TGFb inhibitor 35%, HT1080NT lethal inconclusive and HT1080 IDH1KD tx 21µM*.
`Cn1ncc2c(O/N=C(\N)c3ccc(C(C)(C)C)cc3)ncnc21` gave ATXN2 expr inh inconclusive, HepG2 viability -100%, TGFb inhibitor inconclusive, HT1080NT lethal 18µM* and HT1080 IDH1KD tx 6.5µM*.
`C=C(C)COc1ccc(-c2[nH]ncc2Oc2cccc(OC)c2)c(O)c1` gave ATXN2 expr inh -34%, HepG2 viability 18µM*, S2 tox inactive, TGFb inhibitor inconclusive, HT1080NT lethal 23µM* and HT1080 IDH1KD tx inconclusive.
For CN(C)c1ccc(N/C=C/C(=O)C(C)(C)C)cc1 the results were ATXN2 expr inh 56%, HepG2 viability -59%, S2 tox inactive, TGFb inhibitor inconclusive, HT1080NT lethal -21% and HT1080 IDH1KD tx inconclusive.
Screening COc1ccc(NC(=O)CCS(=O)(=O)c2nc(-c3cccs3)cc(C(F)(F)F)n2)cc1 returned HepG2 viability -89% and TGFb inhibitor 10µM*.
`CNC1=C(N(C(C)=O)c2ccc(Br)cc2)C(=O)c2ccccc2C1=O` gave ATXN2 expr inh inconclusive, HepG2 viability 2.8µM*, TGFb inhibitor 3.5µM*, HT1080NT lethal 1.8µM* and HT1080 IDH1KD tx 1.8µM*.
Screening CC(=O)Nc1nc2nc(-c3ccccc3)cc(-c3ccccc3)n2n1 returned ATXN2 expr inh -3%, HepG2 viability -9%, S2 tox inactive, TGFb inhibitor -8%, HT1080NT lethal 2% and HT1080 IDH1KD tx 0%.
Screening O=C(Nc1ccc(OC(F)F)cc1)Nc1cccc(C(F)(F)F)c1 returned ATXN2 expr inh inconclusive, HepG2 viability 8.9µM*, S2 tox inconclusive, TGFb inhibitor inconclusive, HT1080NT lethal inconclusive and HT1080 IDH1KD tx inconclusive.
For O=C(NCc1ccc2c(c1)OCO2)c1ccc2c(c1)N(Cc1cccc(Cl)c1)C(=O)c1ccccc1S2=O (configuration not stated) the results were HepG2 viability -5% and TGFb inhibitor -4%.
For O=C(CC1OC(=O)c2ccccc21)Nc1ccc(Cl)c(S(=O)(=O)N2CCCCC2)c1 (configuration not stated) the results were ATXN2 expr inh -5%, HepG2 viability 8.9µM*, S2 tox inactive, TGFb inhibitor 0%, HT1080NT lethal -7% and HT1080 IDH1KD tx -21%.
`COc1ccc(NC(=O)C2CC23CCN(Cc2cccc4ncccc24)CC3)cc1Cl` (configuration not stated) gave S2 tox inactive.
For Nc1ccc(/C=C/c2cccc3cccnc23)cc1 the results were HepG2 viability -2% and TGFb inhibitor 11%.
For Cc1cc(C)n(-c2ccc(C(=O)Nc3cccc(S(=O)(=O)N(C)C)c3)cc2)n1 the results were ATXN2 expr inh -24%, HepG2 viability 1%, S2 tox inactive, TGFb inhibitor inconclusive, HT1080NT lethal 1% and HT1080 IDH1KD tx -20%.
Screening Cc1cccc(C)c1-c1ccc(CN2C(CC(C)C)C(=O)N(Cc3cn(CCO)nn3)CCS2(=O)=O)cc1 (configuration not stated) returned ATXN2 expr inh 28µM*, HepG2 viability -84%, S2 tox 32µM*, TGFb inhibitor inconclusive, HT1080NT lethal -11% and HT1080 IDH1KD tx -20%.
Cc1ccc2[nH]cc(C(c3ccccc3)c3ccc(Cl)s3)c2c1 (configuration not stated) was read as ATXN2 expr inh inconclusive, HepG2 viability 11µM*, S2 tox inconclusive and TGFb inhibitor inconclusive.
COC(=O)C1CCN(Cc2ccc3c(c2)CN(C(=O)c2cc(C)on2)CCO3)CC1 was read as S2 tox inactive.
Screening Cc1ccc(-c2n[nH]c3c2C(c2cccc(O)c2)N(c2ccc(C(=O)O)cc2)C3=O)cc1 (configuration not stated) returned ATXN2 expr inh 14%, HepG2 viability 15%, S2 tox inactive, TGFb inhibitor inconclusive, HT1080NT lethal 29% and HT1080 IDH1KD tx 0%.
Screening CC(C)(C)C1CCc2c(sc(NC(=O)Cn3nnc(-c4cccc(C(F)(F)F)c4)n3)c2C#N)C1 (configuration not stated) returned ATXN2 expr inh 15%, HepG2 viability 6%, S2 tox inactive and TGFb inhibitor 14%.
`O=C(Cn1sc2ccccc2c1=O)Nc1ccccc1` gave ATXN2 expr inh 35µM*, HepG2 viability -94%, TGFb inhibitor 18µM*, HT1080NT lethal inconclusive and HT1080 IDH1KD tx inconclusive.
For CC(=O)c1cn(CCOc2cc(C)ccc2C)c2ccccc12 the results were ATXN2 expr inh -24%, HepG2 viability -1%, S2 tox inactive, TGFb inhibitor -5%, HT1080NT lethal inconclusive and HT1080 IDH1KD tx 9.2µM*.
Screening COc1ccccc1NC(=S)NC12CN3CN(CN(C3)C1)C2 returned ATXN2 expr inh -4%, HepG2 viability 5%, S2 tox inactive, TGFb inhibitor -1%, HT1080NT lethal 8% and HT1080 IDH1KD tx 0%.
Screening Cc1cccc(OCC(=O)Nc2nonc2-c2ccc(Br)cc2)c1C returned ATXN2 expr inh -21%, HepG2 viability -38%, S2 tox inactive and TGFb inhibitor inconclusive.
COc1ccc(-[n+]2c(C)cc(/C=C3\Sc4ccccc4N3C)cc2C)cc1 was read as ATXN2 expr inh inconclusive, HepG2 viability -74%, S2 tox inconclusive, TGFb inhibitor 102%, HT1080NT lethal 4.1µM* and HT1080 IDH1KD tx 2.3µM*.
Screening COc1ccccc1CNc1nc(NCc2ccc(C(C)C)cc2)c2sccc2n1 returned ATXN2 expr inh 32µM*, HepG2 viability -101%, TGFb inhibitor inconclusive, HT1080NT lethal 21µM* and HT1080 IDH1KD tx 18µM*.
For O=C(N/N=C/c1ccccc1)c1n[nH]c2c1CCCC2 the results were ATXN2 expr inh inconclusive, HepG2 viability -15%, S2 tox inactive, TGFb inhibitor -34%, HT1080NT lethal inconclusive and HT1080 IDH1KD tx inconclusive.

Compound activity (PubChem)
